Screens (PubChem)
G9a block = qHTS Assay for Inhibitors of Histone Lysine Methyltransferase G9a. G9a H3K9 monomethylation, AlphaScreen, 2 h. Histone-lysine N-methyltransferase EHMT2 (Homo sapiens), Q96KQ7. Potency, µM (highest dose often 102 µM), without a hit: top-dose activity, negative = inhibition, hits mostly inhibitors. hit rate 8.8% among 350,000. AID 504332, 2011; further: on the % scale 0 is the no-effect control and ±100 the full control effect; nearly all actives have a fitted effect of over 75% in size
Target sequence (Q96KQ7 913-1193 limits assumed): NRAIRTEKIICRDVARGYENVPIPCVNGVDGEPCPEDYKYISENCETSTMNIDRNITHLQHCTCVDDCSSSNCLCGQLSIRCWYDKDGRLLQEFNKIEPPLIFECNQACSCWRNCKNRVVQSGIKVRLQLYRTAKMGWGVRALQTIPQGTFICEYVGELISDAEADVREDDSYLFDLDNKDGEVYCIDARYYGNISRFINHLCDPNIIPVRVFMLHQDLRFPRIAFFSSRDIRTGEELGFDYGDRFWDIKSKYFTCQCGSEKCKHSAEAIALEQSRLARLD
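Compounds were preincubated with 20 nM G9a for 15 min, after which biotinylated H3K9 peptide (500 nM) and SAM (20 uM) started a 2 h room-temperature reaction. Monomethylated product was quantified by antibody-based AlphaScreen chemiluminescence.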
JMJD2A Tudor inh = qHTS Assay for Inhibitors of JMJD2A-Tudor Domain; Lysine-specific demethylase 4A (Homo sapiens), O75164; AlphaScreen JMJD2A-Tudor / H3K4me3 peptide binding; Potency, µM (highest dose often 114 µM), without a hit: top-dose activity change, negative = inhibition, most hits filed as inhibitors; hit rate 4.4% among 390,000; AID 504339, 2011; further: on the % scale 0 is the no-effect control and ±100 the full control effect; nearly all actives have a fitted effect of over 50% in size
Sfp PPTase inh = qHTS Assay for Inhibitors of Bacillus subtilis Sfp phosphopantetheinyl transferase (PPTase). 4'-phosphopantetheinyl transferase ffp (Bacillus subtilis), Q9F4F7. Biochemical Sfp PPTase activity, qHTS. Potency, µM, inactives show largest response in the series, negative = inhibition, actives largely listed as inhibitors. hit rate 3.5% among 310,000. AID 1490, 2009;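 further: the enzyme is Sfp with the accession as filed and its product quenches rhodamine fluorescence; 0% = enzyme reaction without inhibitor and -100% = no enzyme wells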
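Reaction rates are the 30-min fluorescence difference (ex 525, em 598 nm) in wells containing 15 nM Sfp, 5 uM rhodamine-CoA and 12.5 uM BHQ-2-YbbR at pH 7.6 with 10 mM MgCl2.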
HP1b binding inh = HTS for Inhibitors of HP1-beta Chromodomain Interactions with Methylated Histone Tails; Chromobox protein homolog 1 (Homo sapiens), P83916; AlphaScreen HP1-beta / biotin-H3K9me3 peptide binding; Potency, µM (highest dose often 114 µM), without a hit: at the top dose activity change, negative = inhibition, most hits filed as inhibitors; hit rate 0.56% among 390,000; further: nearly all actives have a fitted effect of over 70% in size
Target sequence (P83916 whole entry, looked up): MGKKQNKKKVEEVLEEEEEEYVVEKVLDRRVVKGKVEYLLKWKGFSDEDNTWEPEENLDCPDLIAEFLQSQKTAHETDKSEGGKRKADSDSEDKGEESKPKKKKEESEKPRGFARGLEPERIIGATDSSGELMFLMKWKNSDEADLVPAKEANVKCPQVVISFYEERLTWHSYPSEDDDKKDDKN
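HP1-beta protein (50 nM final) preincubated 30 min at room temperature with biotinylated H3(1-18)K9me3 peptide (50 nM) in PBS pH 7.4, 0.01% Tween-20, then compound added for 30 min. AlphaScreen streptavidin donor/nickel chelate acceptor beads (10 ug/mL final), 30 min dark, luminescence read.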
BAZ2B inh = qHTS Assay for Inhibitors of BAZ2B; AlphaScreen BAZ2B-H3K14Ac peptide displacement; Bromodomain adjacent to zinc finger domain protein 2B (Homo sapiens), Q9UIF8; hit rate 4.4% among 360,000; Potency, µM (doses to about 114 µM), without a hit: at the top dose activity change, negative = inhibition, most hits filed as inhibitors; AID 504333, 2011; further: on the % scale 0 is the no-effect control and ±100 the full control effect; nearly all actives have a fitted effect of over 60% in size
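Protein-peptide AlphaScreen: BAZ2B 50 nM, b-H3K14Ac 50 nM, 1x PBS pH 7.4 + 0.01% Tween-20. Preincubation 30 min RT; cpd 30 min RT (top 110 uM); beads 20 min RT, light-protected.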
* marks the source's active call; other numbers are inactive results; ? = inconclusive; . = not tested or not shown; [ ] = dose if it differs, or a comment. Hits are enriched below; roughly 12% of the tested compounds scored in any of these assays. The call rests on the fitted dose curve; in most records, active means well fitted curve in the direction sought with a large enough effect; inconclusive means small, poorly fitted or top-dose-only effect, or another doubt; inactive means no such curve, though single readings can be large; an effect the other way counts as inactive or inconclusive. Potency means the concentration at half of the fitted maximal effect.

SMILES | G9a block | JMJD2A Tudor inh | Sfp PPTase inh | HP1b binding inh | BAZ2B inh
CCS(=O)(=O)C1=NN2C(=N)/C(=C\c3ccc(OS(=O)(=O)c4ccccc4)c(OC)c3)C(=O)N=C2S1 | -5.5%[0.0925 µM] | . | -22.2% | . | 56.2µM*
Cc1ccc(C(c2cc(Cl)c3cccnc3c2O)N2CCN(C)CC2)cc1 (centres undefined) | 3.55µM* | 44.7µM* | 35.5µM* | ? | 22.4µM*
Cc1noc(NS(=O)(=O)c2ccc(N/C=C\C(=O)c3ccc4c(c3)OCO4)cc2)c1C | -19.7%[12.7 µM] | -32.1% | -24.1% | -6.1% | ?
CCC1CCCCN1S(=O)(=O)c1ccc(NC(=O)c2nc(S(C)(=O)=O)ncc2Cl)cc1 (centres undefined) | 39.8µM* | -29.2% | 25.1µM* | -18.3%[57 µM] | -23.0%[57.1 µM]
Cc1ccnc2nc(C(=O)Nc3nc(-c4ccccn4)cs3)nn12 | 20.2%[12.7 µM] | 22.4µM* | 13.6% | 58.6% | 3.16µM*
CN(Cc1ccccc1)C(=O)COC(=O)/C=C/c1ccco1 | 35.5µM* | ? | 35.5µM* | ? | .
CC(C)c1cc(-c2n[nH]c(=S)n2Cc2ccccc2)cs1 | ? | -27.3% | -3.7% | 0.0% | -12.5%
CC(C)C(NC(=O)/C(=C\c1ccco1)NC(=O)c1ccco1)C(=O)O (centres undefined) | 39.8µM* | ? | -5.3% | 33.0% | -20.9%
CC(=O)c1cccc(N=c2scc(-c3ccc(S(=O)(=O)N4CCOCC4)cc3)n2CCO)c1 | 44.7µM* | -33.7%[57.1 µM] | -9.2% | ? | ?
C=CCc1cccc(CNc2c(C)cc(C)cc2C)c1O | 101.5% | 76.6% | -4.5% | 130.2% | 9.1%
CC1(C)CN(c2ccccc2)N(C(=O)c2ccc(F)cc2)C1=O | 12.7% | 4.5% | 11.7% | 51.5% | -4.0%
COCC(=O)Nc1ccccc1C(=O)NC(C)C | 9.0%[59 µM] | -11.5% | 15.6% | 1.4% | 3.9%
OC(CNCCc1ccc(C(F)(F)F)cc1)COc1cccc2ccccc12 (centres undefined) | -16.1%[59 µM] | -23.9% | 25.1µM* | 19.0% | -5.3%
CCN(CC)c1ccc(NC(=O)Nc2ccccc2)cc1 | 8.91µM* | ? | -4.9% | ? | ?
Cc1ccccc1NC(=O)Nc1cccs1 | ? | -26.3% | 22.4µM* | 6.7% | -36.0%
CCN(CC)CCN(C(=O)c1ccco1)c1nc2cc(C)cc(C)c2s1 | -39.5%[59 µM] | ? | . | -7.7% | -32.8%
COc1ccc(OC)c(CN2CCN(C(=O)c3ccco3)CC2)c1 | 17.8µM* | 0.794µM* | -29.2% | ? | ?
O=C(NCCNc1ccccc1[N+](=O)[O-])c1cc(F)c(F)cc1Cl | ? | -27.3% | 8.9% | 6.0% | -37.1%
CC1(C)CC(=O)c2sc(NC(=O)c3ccc4ncsc4c3)nc2C1 | ? | -19.0% | 50.1µM* | 47.8% | 7.0%
COc1ccc(NC(=O)C(=O)Nc2cccc3cccnc23)c(OC)c1 | -9.3%[0.501 µM] | -4.4% | 0.7% | 34.7% | 10.7%
Clc1ccccc1N=C1NN=C(c2cccs2)CS1 | 89.1µM* | -30.4% | -5.6% | 14.1% | .
COc1cccc([C@H]2Oc3ccc(OC)cc3/C(=N\O[C@@H](C)c3cn([C@H](CO)Cc4ccccc4)nn3)[C@@H]2O)c1 | . | . | 17.1% | . | .
C[C@H](CO)N1C[C@H](C)[C@@H](CN(C)S(=O)(=O)c2cccs2)Oc2ccc(NS(=O)(=O)c3cn(C)cn3)cc2C1=O | . | -24.1% | . | 41.8% | .
Cc1cccc(Nc2nc(N)nc(N)c2N=O)c1 | . | -29.7% | . | 0.9%[57 µM] | .
CSc1ccc(/C=N/N2CCN(Cc3ccc(C)cc3C)CC2)cc1 | ? | 56.2µM* | -3.9% | -22.4% | 44.7µM*
SMILES | G9a block | JMJD2A Tudor inh | Sfp PPTase inh | HP1b binding inh | BAZ2B inh
Cc1ccc(CNc2ccc3c(c2)ncn3C(C)C)cc1 | 11.2µM* | ? | -8.8% | 8.5% | 35.5µM*
O=S(=O)(NCC1OCCc2ccccc21)c1ccc(S(=O)(=O)N2CCOCC2)cc1 (centres undefined) | -6.0%[59 µM] | -14.1% | 5.1% | 9.0% | -9.3%
O=C(Nc1cccc(O)c1)c1ccc(NC(=O)c2cccs2)cc1 | -4.2% | -16.9% | 8.4% | 4.2% | -18.5%
CCCCc1ccc(-c2nc(NC(=O)C3C4CCC(O4)C3C(=O)O)sc2C)cc1 (centres undefined) | 50.1µM* | . | 1.1% | . | ?
COc1ccc2cc(CNc3ccccc3)c(=O)n(CC(=O)Nc3ccc(C(C)=O)cc3)c2c1 | -32.8%[59 µM] | -23.8% | . | 9.9% | -12.2%
O=C(O/N=C1/CCCc2occc21)c1ccc(F)cc1 | -11.2% | ? | 11.4% | 2.8% | -14.1%
Nc1ccc2c(c1)-c1ccccc1S(=O)(=O)N2 | 31.6µM* | ? | -15.7% | -5.9% | ?
Cc1cc(=O)c(C(=O)O)cn1-c1ccc(C(C)C)cc1 | 44.7µM* | 3.5% | 14.0% | 8.5% | ?
Cc1cccc(NC(=O)c2ccc(NCCO)c([N+](=O)[O-])c2)n1 | -15.8% | -21.7% | 4.3% | 6.2% | 89.1µM*
COc1ccc(/C=N/NC(=O)COc2cccc3ccccc23)c(C(=O)O)c1OC | 14.1µM* | -15.9% | -8.4% | 11.4% | ?
Cc1cc(/C=C2\NC(=O)N(Cc3ccc(Cl)cc3)C2=O)c(C)n1C | 15.8µM* | -28.8% | 0.3% | 21.9% | -28.4%
Cc1cc(Cl)c(C(=O)Nc2cccc(C(F)(F)F)c2)c(C)n1 | 44.7µM* | ? | ? | 10.3% | ?
O=C(Oc1ccc(Br)cc1C(=S)N1CCCC1)c1ccccc1Cl | 7.5%[0.0925 µM] | -3.8% | -5.3% | 7.0% | -13.7%
CC(=O)Nc1cccc(-c2nc3ccccc3c(=O)o2)c1 | 11.2µM* | -8.7% | 18.7% | 58.5% | 0.9%
O=S(=O)(Nc1ccc2c(c1)nc1n2CCN(Cc2ccccc2)C1)c1ccc(Cl)cc1 | 10µM* | -13.7% | 1.6% | 57.3% | .
Cc1cc(N2C(=O)C(O)=C(C(=O)c3cc4ccccc4o3)C2c2ccc(Br)cc2)no1 (centres undefined) | 1.58µM* | ? | -4.4% | -2.7% | ?
O=C(CCOc1ccccc1)Nc1ccnn1C1CCN(Cc2ccc(CO)o2)CC1 | . | -21.5% | 15.6% | 21.1% | -18.2%
C/C(=N/OC(=O)C1CC1)c1cc(-c2ccc(Cl)cc2)no1 | . | -8.6% | 11.9% | 37.8% | 7.5%
COc1cccc(OC)c1C(=O)NC(=S)Nc1ccc2c(c1)OCCO2 | 56.2µM* | ? | 5.7% | -0.9% | -26.3%
NC(=O)c1cc([N+](=O)[O-])ccc1NCc1ccc(O)cc1 | 22.9%[2.33 µM] | -34.1% | . | 26.5% | ?
O=C(/C(=C/c1ccccc1Cl)c1ccccc1)N1CCOCC1 | ? | -4.3% | 6.0% | 19.8% | 4.3%
COc1cc(NC(=O)CSc2nnc3c(C)cc4c(C)ccc(C)c4n23)c(C(=O)O)cc1OC | -33.8% | -17.9% | 5.1% | -0.4% | -15.2%
COc1ccc(/C(O)=C2/C(=O)C(=O)N(c3ccccn3)C2c2cccc(Cl)c2)cc1 (centres undefined) | 79.4µM* | -30.8% | 27.1% | 12.5% | -19.5%
O=C(CSc1nc(-c2ccccc2)cs1)Nc1nccs1 | ? | -10.1% | -16.6% | 30.0% | ?
CSc1nc(NCC(C)C)c2c3c(sc2n1)CN(C)CC3 | -38.7%[59 µM] | -20.0% | 7.8% | 48.5% | 1.0%
